Screening results from PubChem.
Nrf2 ARE act: Nrf2 pathway activation; AREc32 ARE-luciferase reporter (MCF7-derived line), luminescence, 24 h; Potency, µM (top dose mostly 46.1 µM), without a hit: at the highest dose activation, hits mostly activators; 410,000 compounds, 0.31% hits; AID 624171; note: potency is the fitted concentration of half-maximal effect; % of control where 0% means no effect; nearly all actives have a fitted effect of over 65% in size
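AREc32 cells carrying an ARE-driven firefly luciferase, 1000 cells/well in OPTI-MEM with 5% FBS, dosed after overnight attachment and incubated 24 hr at 37 deg C. Steady-Glo luminescence read after 30 min at RT.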
A549 tox: counter-screen for Nrf2 inhibitors: cytotoxicity in A549 cells. Potency, µM (doses to about 46 µM), for the others: at the highest dose activity change, negative = cytotoxicity, usual class: inhibitors. 390,000 compounds, 0.16% hits. A549 ARE-Fluc cells, CellTiter-Fluor viability, 18-24 h; note: potency is the fitted concentration of half-maximal effect; % is set by controls: 0 for no effect and ±100 for the full control effect
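A549 ARE-Fluc cells in 5% FBS OPTI-MEM, 5000 cells/well, rested 2 h then exposed to compounds in concentration-response for 18-24 h at 37 °C. Viability by CellTiter-Fluor fluorescence (Ex 405/Em 525) after 30 min; luciferase luminescence (BugLite, 15 min, RT) read afterwards.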
Nrf2 inh: blocks Nrf2 signaling. A549 ARE-Fluc reporter, luciferase luminescence, 18-24 h. Potency, µM (top dose mostly 46 µM), without a hit: top-dose activity change, negative = inhibition, actives largely listed as inhibitors. 360,000 compounds, 2.1% hits. AID 504444; note: potency is the fitted concentration of half-maximal effect; % is set by controls: 0 for no effect and ±100 for the full control effect; nearly all actives have a fitted effect of over 60% in size
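A549 ARE_Fluc cells, 5000/well, 5% FBS OPTI-MEM; compounds in dose-response, 18-24 h at 37 °C/5% CO2; CellTiter-Fluor viability read (Ex 405/Em 525), then BugLite luciferase luminescence = Nrf2 activity.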
TCR act: activators of T cell receptors | primary human leukocytes, anti-CD3, IL-2 HTRF, 48 h | AID 504894 | Potency, µM (highest dose often 9.22 µM), for inactives: top-dose activation of IL-2 secretion, hits mostly activators | 330,000 tested, under 10 active; note: % of control where 0% means no effect
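Compounds are tested in HTS on primary human leukocytes co-incubated with a-CD3 beads for 48 hr. IL-2 output is measured by time-resolved FRET.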
AT treatment: candidate therapy for ataxia-telangiectasia | Potency, µM (top dose mostly 57.5 µM), for the others: top-dose activation, most hits filed as activators | AID 485349 | F2112 A-T fibroblasts, KAP-1 phosphorylation AlphaLISA; neocarzinostatin DNA damage 30 min before lysis | 320,000 compounds, 0.19% hits; note: potency is the fitted concentration of half-maximal effect; % of control where 0% means no effect; nearly all actives have a fitted effect of over 45% in size
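ATM-like activity read as KAP-1 phosphorylation via AlphaLISA donor/acceptor antibody pairs after lysis and 6 hr at 25C. Cells were ATM-null patient fibroblasts (F2112, hTERT), dosed 60 min, then exposed to the DSB inducer NCS for 30 min.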
CCT chaperon mod: modulators of cytosolic chaperonin (CCT/TRiC) activity | purified chaperonin ATPase assay, HTRF ADP detection, 30 min | activity change, % (test concentration not listed), hits read low | 360,000 compounds, 0.3% hits | AID 651819; in the data active = activity change below about -30%; note: % is set by controls: 0 for no effect and ±100 for the full control effect
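We incubate TRiC, 40 or 20 nM final, with library compounds at 76 uM and 10 uM ATP for 30 min at 37 °C. ADP formed is detected with Transcreener HTRF reagents after 30 min at room temperature.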
Numbers without * were called inactive; [ ] = dose if it differs, or a comment. Shown are actives, neighbours in structure and some others; about 2.6% of the full set was active somewhere. Unless noted, calls come from the whole dose curve; as a rule, active = well fitted curve in the direction sought with a large enough effect; inconclusive = small, poorly fitted or top-dose-only effect, or another doubt; inactive = no such curve, though single readings can be large; an effect the other way counts as inactive or inconclusive.

`CCCOC1CCCN(C(=O)CCc2nnc(Cc3cccc(C)c3)o2)C1` (centres undefined) gave Nrf2 ARE act 2%, A549 tox 2%, Nrf2 inh inconclusive, AT treatment 5% and CCT chaperon mod 0.
For CCC(=NCCc1c[nH]c2ccccc12)c1c(O)n(-c2ccc(C)cc2)c(=O)[nH]c1=O the results were Nrf2 ARE act 2%, A549 tox inconclusive, Nrf2 inh inconclusive, TCR act 11%[46.1 µM], AT treatment 2% and CCT chaperon mod -2.
`COC12C(COC(N)=O)C3=C(C(=O)C(C)=C(N)C3=O)N1CC1C2N1C` (centres undefined) gave Nrf2 ARE act 2%, A549 tox -23%, Nrf2 inh 0%, TCR act 7%, AT treatment -3% and CCT chaperon mod 1.
`COc1ccc(CC2c3cc(OC)c(OC)cc3CCN2C)cc1O` (centres undefined) gave Nrf2 ARE act -1%, A549 tox -1%, Nrf2 inh 11%, TCR act -1%, AT treatment 3% and CCT chaperon mod 1.
Screening COc1ccc(CN2CCN(c3ncnc4sc5c(c34)CCCC5)CC2)cc1F returned Nrf2 ARE act 3%, A549 tox -19% and Nrf2 inh 10µM*.
Screening NC(=S)c1cn(C2OC(CO)C(O)C2O)c2ncnc(N)c12 (centres undefined) returned Nrf2 ARE act -2%, A549 tox inconclusive, Nrf2 inh inconclusive, TCR act -2%, AT treatment 1% and CCT chaperon mod 1.
O=C(O)[C@@H]1C[C@H]2C[C@@H](CP(=O)(O)O)CC[C@H]2CN1 was read as A549 tox 7% and Nrf2 inh 15%.
Screening CCOC(=O)[C@]12Cc3cc(C)ccc3[C@H]1N(Cc1ccccc1)C(=O)c1ccccc12 returned Nrf2 ARE act -1%, A549 tox inconclusive, Nrf2 inh 23µM*, TCR act -1% and CCT chaperon mod 1.
C[N+](C)(C)CC1CCCC(C[N+](C)(C)C)C1=O (centres undefined) was read as Nrf2 ARE act 11µM*, A549 tox -4%, Nrf2 inh 0%, TCR act -7% and CCT chaperon mod 0.
CCOC(=O)C1CCCN(c2ccc([N+](=O)[O-])c3nonc23)C1 (centres undefined) was read as Nrf2 ARE act 5%, A549 tox 18µM*, Nrf2 inh -27%, TCR act 0%, AT treatment 6% and CCT chaperon mod 1.
`Cc1nn2c(=O)cc(N3CCNCC3)nc2s1` gave A549 tox 11% and Nrf2 inh 0%.
CCCc1nc2ccc(Br)cc2c(=O)n1-c1ccc([N+](=O)[O-])c(C(F)(F)F)c1 was read as Nrf2 ARE act 6%, A549 tox -23%, Nrf2 inh 21µM*, TCR act -4%[46.1 µM], AT treatment -5% and CCT chaperon mod -4.
`COC(=O)C1=C(c2ccc(F)cc2OCc2ccccc2)C[C@@H]2CC[C@H]1N2C(=O)NCc1ccccc1Cl` gave Nrf2 ARE act 0%, A549 tox -16%, Nrf2 inh 5.2µM*, TCR act 7%, AT treatment 8% and CCT chaperon mod 0.
COC(=O)C1=C(c2ccc(F)cc2OCc2ccccc2)C[C@@H]2CC[C@H]1N2C(=O)NCc1ccc(Br)cc1 was read as Nrf2 ARE act 0%, A549 tox -22%, Nrf2 inh 15µM*, TCR act -2%, AT treatment 8% and CCT chaperon mod 1.
O=P1(Oc2ccccc2)CC=CC(COCc2ccccc2)O1 (centres undefined) was read as A549 tox -4% and Nrf2 inh 5%.
For CN(Cc1ccc(OC(F)F)cc1)C(=O)c1ccccc1Sc1ccccc1C#N the results were Nrf2 ARE act 2%, A549 tox -6%, Nrf2 inh inconclusive, TCR act 3% and CCT chaperon mod 0.
Screening Cc1cc(-c2n[nH]c(=S)n2CC(C)C)cs1 returned Nrf2 ARE act 0%, A549 tox 2%, Nrf2 inh inconclusive, TCR act -3%[46.1 µM], AT treatment 1% and CCT chaperon mod 2.
CCOC(=O)[C@]12Cc3cc(OC)ccc3[C@H]1N(Cc1ccccc1)C(=O)c1ccccc12 was read as Nrf2 ARE act 4%, A549 tox -20%, Nrf2 inh inconclusive, TCR act -5% and CCT chaperon mod 0.
`CCOC(=O)c1ccc(N2C(=O)c3n[nH]c(-c4cccs4)c3C2c2ccc(Cl)cc2Cl)cc1` (centres undefined) gave Nrf2 ARE act -5%, A549 tox -14% and Nrf2 inh inconclusive.
For O=C(Nc1ccccc1C(F)(F)F)c1cccn(Cc2ccccc2)c1=O the results were Nrf2 ARE act 0% and A549 tox 1%.
CCCc1cc(N2CCN(c3ccc(OC)cc3)CC2)n2cnnc2n1 was read as Nrf2 ARE act -1%, A549 tox -18% and Nrf2 inh 12µM*.
For Cc1nn(C(C)(C)C)c(C)c1/C=N/OC(=O)Nc1ccc(Cl)cc1 the results were Nrf2 ARE act -3%, A549 tox 1%, Nrf2 inh inconclusive, TCR act 2%, AT treatment 11% and CCT chaperon mod 0.
Screening CCCCCCC(Cl)(Cn1ccnc1)c1ccccc1 (centres undefined) returned Nrf2 ARE act 0%, A549 tox 0%, Nrf2 inh -6%, TCR act -6% and CCT chaperon mod -35*.
`CN(C)c1ccc(/C=C/c2cc[n+](C)c3ccccc23)cc1` gave Nrf2 ARE act -1%, A549 tox 16µM*, Nrf2 inh 8.2µM*, TCR act 51%, AT treatment -10% and CCT chaperon mod 1.
Screening O=[N+]([O-])/C=C/c1c(Cl)cccc1Cl returned Nrf2 ARE act 14µM*, A549 tox -6%, Nrf2 inh -26%, TCR act -3% and CCT chaperon mod -2.
For COc1ccc(CC(=O)N2CCN(C)CC2)cc1 the results were Nrf2 ARE act 0%, A549 tox 0%, Nrf2 inh 0%, AT treatment -3% and CCT chaperon mod -5.
Screening Cc1cc(=O)oc2cc3c(cc12)CCCN3 returned Nrf2 ARE act 11%, A549 tox inconclusive, Nrf2 inh 6%, TCR act -2%, AT treatment 20µM* and CCT chaperon mod 0.
